High-throughput results deposited in PubChem by National Center for Advancing Translational Sciences (NCATS).
A selection: hits, their analogues and other compounds. The true share with any hit is near 5.9%.
KB-V1 MDR tox: qHTS assay for MDR1-selective chemotherapeutics: Primary screen using the drug-selected MDR subline cells KB-V1. KB-V1 MDR cells viability, CellTiter-Glo, 72 h. Potency, µM (top dose mostly 46.1 µM), actives largely listed as cytotoxic. hit rate 3.4% among 400,000. AID 1347076, 2019; note: % is set by controls: 0 for no effect and ±100 for the full control effect; nearly all actives have a fitted effect of over 60% in size
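KB-V1 MDR subline cells in DMEM (phenol-red free, 10% FBS) exposed to compounds in qHTS concentration series for 72 h at 37 degrees C. Viability read by CellTiter-Glo luminescence; concentration-effect curves fitted after normalization and correction.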
ATXN2 expr inh: Primary qHTS for Inhibitors of ATXN expression; HEK-293 ATXN2-luciferase reporter, luminescence, 24 h; Potency, µM (highest dose often 57 µM), for inactives: at the highest dose activity change, negative = inhibition, usual class: inhibitors; hit rate 0.72% among 360,000; note: % is set by controls: 0 for no effect and ±100 for the full control effect; nearly all actives have a fitted effect of over 55% in size
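qHTS (up to 57 uM final) was run with 24 h compound exposure of reporter cells at 37 °C. Each well was multiplexed: SteadyGlo luminescence measured ATXN2-luciferase expression after a fluorogenic Gly-Phe-AFC viability readout (25 uM final).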
KB-3-1 cytotox: qHTS assay for MDR1-selective chemotherapeutics: Primary screen using the parental adenocarcinoma cell KB-3-1; KB-3-1 viability, CellTiter-Glo ATP luminescence, 72 h; Potency, µM (series often up to 46.1 µM), most hits filed as cytotoxic; hit rate 1.4% among 400,000; AID 1347075, 2019; note: % is set by controls: 0 for no effect and ±100 for the full control effect; nearly all actives have a fitted effect of over 60% in size
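72 h, 37 °C compound treatment of KB-3-1 parental cells; CellTiter-Glo added, 10 min, luminescence read. Data corrected against DMSO-only plates and normalized before curve fitting.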
S2 tox: Viability Counterscreen for Primary qHTS for Inhibitors of ATXN expression | hit rate 0.49% among 400,000 | AID 651635, 2014 | Potency, µM (top dose mostly 56.7 µM), actives largely listed as cytotoxic | S2 cells (HEK-293 line with an ATXN2-luciferase reporter) viability, CellTiter-Fluor protease fluorescence, 24 h; note: nearly all actives have a fitted effect of over 40% in size
TGFb inhibitor: qHTS for Inhibitors of TGF-b; HepG2 CAGA-GFP TGF-b/SMAD3 reporter, GFP fluorescence, 18 h; TGF-beta stimulated, 500 pg/mL final; hit rate 1.2% among 410,000; AID 588855, 2011; Potency, µM (doses to about 46.1 µM), inactives show top-dose activity, negative = inhibition, usual class: inhibitors; note: % is set by controls: 0 for no effect and ±100 for the full control effect; nearly all actives have a fitted effect of over 65% in size
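Per well, imaged GFP fluorescence of HEPG2 CAGA-GFP cells gives the signal; cells get compound, then TGF-beta (500 pg/mL final), 18 h at 37 degrees C; %Activity versus -TGF-beta and +DMSO controls.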
HepG2 viability: qHTS for Inhibitors of TGF-b: Cytotox Counterscreen. AID 588856, 2011. hit rate 0.76% among 410,000. Potency, µM (series often up to 46.1 µM), inactives show at the highest dose activity change, negative = cytotoxicity, most hits filed as cytotoxic. HepG2 CAGA-GFP viability, ATP luminescence, 18 h
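CellTiter-Glo luminescence gave cytotoxicity after 18 hours at 37 degrees C. The cells were HepG2 CAGA-GFP in 1% FBS DMEM, stimulated with 500 pg/mL TGF-beta after compound addition. %Activity was normalised to no-cell wells (complete cell-killing) and DMSO (no toxicity), and curves were fitted and classified.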
Active calls of the source: *; i = inactive; ? = inconclusive; · = no result given. Calls come from the whole dose curve; as a rule, active = well fitted curve in the direction sought with a large enough effect; inconclusive = small, poorly fitted or top-dose-only effect, or another doubt; inactive = no such curve, though single readings can be large; an effect the other way counts as inactive or inconclusive. Potency is the fitted concentration of half-maximal effect.

SMILES	KB-V1 MDR tox	ATXN2 expr inh	KB-3-1 cytotox	S2 tox	TGFb inhibitor	HepG2 viability
O=C1CC[C@@H](CN(Cc2cccnc2)C2CCN(c3ccc(NC(=O)c4cnccn4)cc3)CC2)N1	·	·	·	i	·	·
Cc1ccccc1OCC(=O)N/N=C/c1cccc2cccnc12	?	?	i	i	?	-8%
CCN(CC)CCN(C)c1ccc(/C=C/c2ccnc3ccccc23)cc1	?	·	?	·	?	-55%
CC(C)=CCC/C(C)=C/CNC(=O)C[C@H]1C[C@H](C(=O)N(C(C)C)C(C)C)[C@@]2(C)c3[nH]c4cc(-c5ccco5)ccc4c3CCN2C1=O	?	?	?	?	13µM*	-46%
CCC1(c2ccccc2)ON(c2c(Br)cccc2Br)C1=O (stereo not given)	?	22µM*	i	?	?	-102%
COc1ccc(C(CNC(=O)C(C)c2ccc3cc(OC)ccc3c2)N(C)C)cc1 (stereo not given)	i	-5%	i	i	-23%	-17%
CCN(c1cccc(C)c1)S(=O)(=O)c1ccc(-c2cc(C)no2)s1	?	·	4.6µM*	?	?	-14%
Cc1ccc(N2C(=O)c3[nH]nc(-c4ccc(Cl)cc4)c3C2c2ccc(F)cc2)cc1 (stereo not given)	?	?	i	·	?	11µM*
O=C(CCCn1c(=O)[nH]c2ccc(Br)cc2c1=O)N1CCN(c2cccc(Cl)c2)CC1	?	-28%	?	i	5µM*	-28%
COc1cc(/C=N/NS(=O)(=O)c2ccccc2)ccc1OS(=O)(=O)c1ccc(C)cc1	i	6%	i	i	-3%	6%
CN(C)CC(C)(C)CNc1nn2c(-c3ccccc3)nnc2cc1C1CCC1	·	0.77µM*	·	·	·	·
O=C(/C=C/c1ccc(OC(F)(F)F)cc1)Nc1cccc([S+](=O)([O-])Nc2ccccc2F)c1	i	·	i	·	·	·
COC(=O)C(=Cc1ccc(OCc2ccc([N+](=O)[O-])cc2)c(OC)c1)C(=O)OC	?	?	i	?	?	-62%
COC(=O)c1sccc1S(=O)(=O)N1CCN(c2ccc(C)cc2C)CC1	i	-11%	i	i	-14%	-40%
C=CC[C@H](CC(=O)N(CCO)Cc1ccccc1)C(=O)N[C@H](COC(=O)[C@@H](CC=C)Cc1ccc(F)cc1)C(C)(C)C	i	?	i	·	?	0%
CCOC(=O)[C@]12CCC=C1N(Cc1ccc3c(c1)OCO3)C(=O)[C@H](CC(=O)NCc1ccccc1)C2	i	-8%	i	i	·	·
COc1ccc(-c2nn(-c3ccccc3)cc2/C=N/Nc2ccc3ccccc3n2)cc1OC	?	-21%	i	·	?	4.5µM*
COC(=O)c1ccccc1SCC(=O)Nc1ccc(N2CCOCC2)cc1	i	43%	i	·	6%	-1%
Cn1c(=O)c2c(SCC(=O)Nc3ccc(F)cc3F)nc(C3CCCC3)nc2n(C)c1=O	i	-4%	i	?	1%	0%
CN(C)c1ccc(/C=C/c2ccnc3cc(Cl)cc(Cl)c23)cc1	i	·	i	·	6%	1%
CCc1ccc(CNC(=O)CCCn2ccc3cc(S(=O)(=O)N4CCCC4)ccc32)cc1	?	?	5.8µM*	13µM*	?	-30%
CC(C)CCNC(=O)c1cc(-c2ccco2)nc2ccccc12	9.2µM*	-1%	i	i	-8%	-6%
CC(C)(C)NCC(=Cc1ccccc1)C(=O)c1ccccc1	?	8.4µM*	5.2µM*	11µM*	8.9µM*	-100%
Cc1cccc(C)c1NC(=O)NCc1ccco1	i	·	i	i	6%	-1%
CCCc1nc(SCC(=O)N2CCOCC2)c2c(C)c(C)sc2n1	9.2µM*	1%	i	i	0%	1%
SMILES	KB-V1 MDR tox	ATXN2 expr inh	KB-3-1 cytotox	S2 tox	TGFb inhibitor	HepG2 viability
CCc1ccc(C(=O)c2cn(Cc3ccc(F)cc3)c3cc(OC)c(OC)cc3c2=O)cc1	?	?	?	14µM*	?	-13%
Clc1ccc(Cn2ncc3c(N4CCCCC4)ncnc32)cc1	?	-17%	i	i	1%	-2%
COC(=O)c1ccccc1-c1cc(C)cc2c1OC(CNC(=O)c1cc(C)on1)C2 (stereo not given)	·	·	·	i	·	·
CS(=O)(=O)N(Cc1ccc(Cl)cc1)c1ccc(C(=O)Nc2cccnc2)cc1	21µM*	4%	?	i	28%	-22%
COCCOC(=O)c1[nH]c2c(c1C)C(=O)CC(c1ccc(F)cc1)C2 (stereo not given)	?	-17%	7.3µM*	?	5%	-3%
C/C(=N\NC(=O)c1cc(-c2cccnc2)nc2ccccc12)c1ccc(O)cc1O	?	4µM*	?	?	-9%	-20%
CS(=O)(=O)Nc1ccc(C2=NN(C(=O)c3ccco3)C(c3ccccc3)C2)cc1 (stereo not given)	16µM*	7%	i	i	-1%	-4%
CCc1ccccc1NC(=O)Cn1cccc1C1=NC(c2ccccc2)CO1 (stereo not given)	?	-12%	i	i	-4%	4%
COC(=O)c1c(NC(=O)c2ccc(OC)cc2OC)sc2c1CCCCC2	i	10%	?	i	-14%	10%
COc1ccc(C2=NN(C)C(=NCc3ccccc3)SC2)cc1	23µM*	6%	?	i	16%	-29%
CCN(Cc1ccncc1)Cc1ccc2c(c1)CN(C(=O)c1cccc3c(C)c(C)[nH]c13)CCO2	·	·	·	i	·	·
Cc1ccc(-n2c(C)cc(C(=O)CN3CCOCC3)c2C)cc1C	?	·	i	i	12%	-36%
CCC(=O)N1CCc2cc(Br)cc(S(=O)(=O)CCC(=O)NCCc3ccc(Cl)cc3)c21	i	-2%	i	i	-18%	-25%
C/C(N)=C(/C#N)C(=O)CSc1nc2ccccc2c(=O)n1Cc1ccc(F)cc1	i	·	i	?	11µM*	-46%
Cc1nc(N2CCN(Cc3ccccc3)CC2)nc2c1C(=O)CC(c1ccco1)C2 (stereo not given)	8.2µM*	-15%	?	i	-11%	3%
Cc1ccc(C(=O)N/N=C\c2ccc([N+](=O)[O-])s2)cn1	?	?	?	i	-24%	-7%
COC(=O)c1ccc(Cl)cc1NC(=O)Nc1nnc(N2CCCC2)s1	i	24%	i	?	?	3%
CC(C)c1ccc2[nH]c3c(c2c1)CCCC3=O	13µM*	-12%	i	i	-4%	-7%
